Cav3 T inh – blocks human Cav3.2 T-type calcium channel | B-score at 10 µM | 100,000 tested, 4% active | Cav3.2-expressing cells, Fluo-4 calcium fluorescence FDSS; active compounds read low;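 active = single-dose well whose peak fluorescence ratio is a statistical outlier from its plate by either plate-standardised score or position-corrected B-score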
CYP2C19 activ – cytochrome P450 2C19 (human) activation | P33261 | 96,000 tested, under 10 active | AID 1025 | activation factor at 5 µM | recombinant CYP2C19, luciferin-H EGE luminescence; active compounds read high; 0 = fully inhibited enzyme, 1 = untreated enzyme;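 active = activation factor of at least 2 at 5 µM in the primary screen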
Target sequence (P33261 whole entry, looked up): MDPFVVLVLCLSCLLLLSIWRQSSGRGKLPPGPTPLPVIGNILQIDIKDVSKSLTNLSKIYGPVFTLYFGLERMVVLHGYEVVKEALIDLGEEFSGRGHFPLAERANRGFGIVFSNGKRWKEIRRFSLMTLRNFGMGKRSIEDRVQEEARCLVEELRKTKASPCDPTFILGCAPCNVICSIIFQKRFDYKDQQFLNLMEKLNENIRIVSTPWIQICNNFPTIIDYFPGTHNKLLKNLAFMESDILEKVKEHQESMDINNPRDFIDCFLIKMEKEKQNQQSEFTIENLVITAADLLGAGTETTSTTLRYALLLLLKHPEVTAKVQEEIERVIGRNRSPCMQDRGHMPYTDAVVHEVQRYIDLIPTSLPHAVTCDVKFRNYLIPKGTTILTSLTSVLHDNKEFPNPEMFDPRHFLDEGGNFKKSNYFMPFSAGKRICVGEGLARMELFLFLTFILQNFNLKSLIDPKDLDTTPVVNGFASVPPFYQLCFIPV
CYP2C9 inhib – human CYP2C9 inhibition; P11712; CYP2C9 Supersomes, luciferin-H conversion, luminescence; inhibition, % at 5 µM; 96,000 tested, 20% active;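 active = blocking of liver enzyme CYP2C9 beyond about 50% at 5 µM, limit read from the data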
CYP2C9 activ – increases human cytochrome P450 2C9 activity; activation factor at 5 µM; 96,000 tested, 1.4% active; P11712; recombinant CYP2C9, luciferin-H conversion, luminescence; active compounds read high; factor 1 = untreated enzyme, 0 = blocked; AID 1024;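 active = activation factor of 2 or more for CYP2C9 at a 5 µM dose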
CYP2C19 inhib – blocks human cytochrome P450 2C19 | CYP2C19 Supersomes, luciferin-H EGE luminescence, 30 min | inhibition, % at 5 µM | 96,000 tested, 21% active;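 active = CYP2C19 inhibition above a set limit at 5 µM in the primary screen, cut at about 50% in these data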
Of the large screens only hits and unclear results are named; the others gave an inactive call; ! = repeats disagree. In the library only some 27% were active in any assay of this set; here they are far more common.

CC1CCCN(C(=O)c2ccncc2)C1 (stereo unspecified)	CYP2C19 inhib 82
O=C1C2CC=CCC2C(=O)N1c1ccc(Cc2ccncc2)cc1 (stereo unspecified)	CYP2C9 inhib 85.3, CYP2C19 inhib 68.4
CC(C)OC(=O)C(CC(=O)O)NCc1ccccc1 (stereo unspecified)	none
CN(CC(=O)Nc1ccc(F)c(F)c1)S(=O)(=O)c1cccc2nsnc12	CYP2C9 inhib 70
CCOc1ccc(NC(=O)N2CCC(n3nnc4cc(C)ccc43)CC2)cc1	CYP2C9 inhib 59.7, CYP2C19 inhib 88.6
c1cc(CSc2nnc(-c3ccc4c(c3)OCO4)o2)ccn1	CYP2C9 inhib 87, CYP2C19 inhib 94
CCCNS(=O)(=O)c1ccc(CCC(=O)N2CCCCC2)cc1	none
Clc1ccccc1-c1nn2c(-c3ccccn3)nnc2s1	CYP2C19 inhib 59.6
O=C(NC1CC2CCCC(C1)N2C(=O)Nc1ccc(Cl)c(C(F)(F)F)c1)C1CC1 (stereo unspecified)	Cav3 T inh -5.73
C=C1[C@@H](C)C2[C@H](Cc3ccccc3)NC(=O)[C@]23OC(=O)CC[C@H](O)CCC[C@H](C)C/C=C/[C@H]3[C@@H]1O (stereo partly specified)	none (no result: CYP2C19 activ, CYP2C9 inhib, CYP2C9 activ, CYP2C19 inhib)
COc1cc(-c2nnc(SCc3c(F)cccc3Cl)o2)cc(OC)c1OC	CYP2C9 inhib 58
CCCc1nc(SCC(=O)c2ccccc2)c2c(=O)n(C)c(=O)n(C)c2n1	CYP2C9 inhib 86
CCOCCCn1c(SCC(=O)Nc2ccc(C(N)=O)cc2)nc2ccccc2c1=O	CYP2C19 inhib 56 (no result: Cav3 T inh)
COc1ccc(CCN2C(=O)C3CC(C)=C(C)CC3C2=O)cc1OC (stereo unspecified)	none
COc1ccc(CN2CCOCC2)cc1	none
CC(O)[C@H]1CNC(=O)C(=O)N1CCc1cccc(F)c1 (stereo partly specified)	none (no result: CYP2C19 activ, CYP2C9 inhib, CYP2C9 activ, CYP2C19 inhib)
COC(=O)/C=C/C(=O)Nc1cccnc1	none
O=C(CN1CCC(n2nnc3cc(C(F)(F)F)ccc32)CC1)Nc1ccc2c(c1)CCC2	CYP2C9 inhib 79, CYP2C19 inhib 54
CC1(C(=O)NCCN2CCOCC2)C=CC2(CCCCC2)N1C(=O)c1ccccc1 (stereo unspecified)	none (no result: CYP2C19 activ, CYP2C9 inhib, CYP2C9 activ, CYP2C19 inhib)
O=C(Nc1nncs1)C1COc2ccccc2O1 (stereo unspecified)	none
COc1ccc(N(CC(=O)NC2CCCCC2)S(=O)(=O)c2cccnc2)cc1	CYP2C9 inhib 65, CYP2C19 inhib 53
CCOc1ccc(NC(C)c2cc(Cl)ccc2O)cc1 (stereo unspecified)	CYP2C9 inhib 79, CYP2C19 inhib 62
COC(=O)c1ccc(C(=O)Nc2ccc3nc(-c4cccnc4)[nH]c3c2)cc1	CYP2C9 inhib 67
CC(C)(C)NC(=O)c1cccc(NC(=O)c2ccc(NC(=O)c3ccco3)cc2)c1	CYP2C9 inhib 97, CYP2C19 inhib 74
CC(O)c1nc2ccccc2n1Cc1nnc(-c2ccc(Cl)cc2)o1 (stereo unspecified)	CYP2C19 inhib 66
O=C1CC2(CON=C2c2ccc(F)cc2)C(=O)N1c1ccc(F)cc1 (stereo unspecified)	CYP2C9 inhib 51.4, CYP2C19 inhib 89.2
Cn1nnc2sc3c(c2c1=O)CCCC3	none
CCN(CC)NC(=S)Nc1ccccc1	none
Cc1ccc(S(=O)(=O)N/N=C2/CC(c3ccccc3)Oc3ccccc32)cc1[N+](=O)[O-] (stereo unspecified)	CYP2C9 inhib 99, CYP2C19 inhib 67
CCOC(=O)C1CCCN(Cc2nc(N)nc(Nc3ccc(OC)cc3)n2)C1 (stereo unspecified)	none
CCN(CC)CCNC1=CC(=O)OC12CCCCC2	none (no result: CYP2C19 activ, CYP2C9 inhib, CYP2C9 activ, CYP2C19 inhib)
CCCCn1c(N)c(N(CC(C)C)C(=O)CN(C)Cc2cccc(OC)c2)c(=O)[nH]c1=O	CYP2C19 inhib 56
COc1cc(CC(=O)OCC(=O)Nc2ccc(S(=O)(=O)N3CCCC3)cc2)cc(OC)c1OC	CYP2C9 inhib 61
Cc1ccc(CSc2nnc(-c3ccc4c(c3)OCO4)o2)cc1	none
CNC(=S)NCc1ccc(Cl)cc1	none (no result: CYP2C19 activ, CYP2C9 inhib, CYP2C9 activ, CYP2C19 inhib)
COc1ccc(-c2noc(CCC(=O)NC3CCN(Cc4ccccc4)CC3)n2)cc1	CYP2C9 inhib 84, CYP2C19 inhib 73
CCOC(=O)C1CCN(Cc2coc3c(Cl)cc(Cl)cc3c2=O)CC1	none
FC(F)(F)C(Oc1nc(Nc2ccc(Cl)cc2)nc(N2CCOCC2)n1)C(F)(F)F	none (no result: CYP2C19 activ, CYP2C9 inhib, CYP2C9 activ, CYP2C19 inhib)
CCOC(=O)c1ccc(CSc2ncn[nH]2)o1	none
COc1ccc(C2c3sc(=O)[nH]c3SC3C(=O)N(c4ccccc4)C(=O)C32)cc1 (stereo unspecified)	CYP2C9 inhib 81, CYP2C19 inhib 62
Cc1cccc(-n2nnnc2SCC(=O)NCCN2C(=O)CSC2=O)c1	CYP2C19 inhib 77
O=C(CN1C(=O)CCSc2ccccc21)Nc1ccc2c(c1)OCO2	CYP2C9 inhib 70, CYP2C19 inhib 90
CC(C)C(=O)Nc1nnc(CCN2CCCCC2)s1	none
COc1ccc(NC(=O)C23CCC(C)(C(=O)C2)C3(C)C)cc1 (stereo unspecified)	none

Source: PubChem BioAssay (several laboratories)
